Screening data as filed in PubChem BioAssay.
Compounds with a hit are over-represented: about 9% of the library has one in this group of screens.
HPGD block = qHTS Assay for Inhibitors of HPGD (15-Hydroxyprostaglandin Dehydrogenase); 15-hydroxyprostaglandin dehydrogenase [NAD(+)] (Homo sapiens), P15428; purified HPGD, NADH fluorescence kinetic, PGE2 substrate; Potency, µM, for the others: at the highest dose activity change, negative = inhibition, most hits filed as inhibitors; hit rate 4.3% among 150,000; further: potency means the concentration at half of the fitted maximal effect
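20 nM HPGD preincubated 15 min at room temperature with compound in 50 mM Tris-HCl pH 8, 0.01% Tween 20. Started with 1 mM NAD+ and 30 uM prostaglandin E2; NADH fluorescence (360/450 nm) read 5 times over 30-s intervals, last minus first.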
IMPase inh = qHTS Assay for Identifying the Cell-Membrane Permeable IMPase Inhibitors; CHO-M1 cells, IP1 accumulation, HTRF TR-FRET ratio; inhibition (IP1 accumulation), % at 46.1 µM; 120,000 tested, under 10 active; AID 901, 2007; active means well fitted curve in the direction sought with a large enough effect in the signal ratio, not every such curve was filed as active; inconclusive means small, poorly fitted or top-dose-only effect, or a change in a side signal; inactive means no such curve, though single readings can be large or run the other way; the % refers to the signal ratio;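 further: cells stimulated with carbachol in lithium chloride buffer; plate controls were DMSO basal wells for no effect and reference inhibitor wells for full effect; higher means more IMPase inhibition seen as more IP1 and lower FRET ratio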
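Carbachol-driven Gq signalling in CHO-M1 cells (2000/well) generates IP1. Compounds that block IMPase raise IP1 and so reduce the FRET signal from Eu-anti-IP1 and d2-IP1 after a 10 min room-temperature lysis.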
ALDH1A1 inh = qHTS Assay for Inhibitors of Aldehyde Dehydrogenase 1 (ALDH1A1) | Potency, µM (top dose mostly 75.3 µM), for the others: at the highest dose activity, negative = inhibition, actives largely listed as inhibitors | Aldehyde dehydrogenase 1A1 (Homo sapiens), P00352 | hit rate 7.3% among 220,000 | Purified ALDH1A1, NADH fluorescence, propionaldehyde substrate;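 further: potency means the concentration at half of the fitted maximal effect; plate controls were no enzyme wells and a reference inhibitor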
Target sequence (P00352 whole entry, looked up): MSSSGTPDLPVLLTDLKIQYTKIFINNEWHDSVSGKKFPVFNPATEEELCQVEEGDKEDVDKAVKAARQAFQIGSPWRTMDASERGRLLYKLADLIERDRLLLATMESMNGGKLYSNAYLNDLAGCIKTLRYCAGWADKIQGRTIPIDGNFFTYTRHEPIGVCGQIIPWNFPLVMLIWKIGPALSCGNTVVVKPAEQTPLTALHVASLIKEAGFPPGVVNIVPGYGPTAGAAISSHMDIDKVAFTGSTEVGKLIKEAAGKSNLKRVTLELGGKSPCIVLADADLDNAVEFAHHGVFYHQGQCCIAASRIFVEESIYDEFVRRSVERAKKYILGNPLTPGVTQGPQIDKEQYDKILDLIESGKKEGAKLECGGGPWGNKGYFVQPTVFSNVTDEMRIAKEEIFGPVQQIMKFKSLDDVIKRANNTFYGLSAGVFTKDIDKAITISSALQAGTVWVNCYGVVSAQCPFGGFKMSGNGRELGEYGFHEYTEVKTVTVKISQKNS
An asterisk follows results filed as active; u = inconclusive; x = no result shown; [ ] = another dose, or the depositor's remark. Unless noted, the call rests on the fitted dose curve; in most records, active means well fitted inhibition curve with a large enough effect (not every such curve was filed as active); inconclusive means small, poorly fitted or top-dose-only effect, or another doubt; inactive means no such curve, though single readings can be large or run the other way. Unless noted, on the % scale 0 is the no-effect control and ±100 the full control effect.

SMILES | HPGD block | IMPase inh | ALDH1A1 inh
CCc1ccc(NC(=O)CSc2nnc(SCC(=O)Nc3ccc(CC)cc3)n2N)cc1 | -3% | 1 | 7%
COCCn1c(SCC(=O)c2c(-c3ccccc3)n(C)c3ccccc23)nnc1-c1ccncc1 | -9% | 10 | 20µM*
CCc1ccc(NC(=O)COc2ccc(Br)cn2)cc1 | x | x | 13%
CCNc1ccc(C(=O)OCC(=O)c2cc(C)n(Cc3ccc4c(c3)OCO4)c2C)cc1[N+](=O)[O-] | -8% | x | 5%
CCOC(=O)C1(Cc2ccccc2)CCN(C2Cc3ccccc3C2)CC1 | x | x | -14%
CCOC(=O)Cc1cnc(NC(=O)NC(C(=O)OCC)(c2ccccc2)C(F)(F)F)s1 (centres undefined) | -1% | 11 | 6%
Cc1ccc(O)c(-c2cc(C(F)(F)C(F)F)nc(-c3ccccc3)n2)c1 | -3% | -4 | 1%
COc1ccc(C2=NN(C(=S)Nc3ccccc3)C(c3ccccc3)C2)cc1 (centres undefined) | -23% | x | 13µM*
CCc1c(C)sc(NC(=O)CSc2nc3c(c(C(F)(F)F)n2)CCc2ccccc2-3)c1C#N | 22µM* | -10[1.84 µM] | 22µM*
Cn1c(Cn2nnc(-c3ccccc3)n2)nnc1SCc1ccccc1Cl | u | 0 | u
N#Cc1nc(-c2cccs2)oc1NCc1ccccc1Cl | u | -9 | u
O=C1N=C(N2CCCCC2)S/C1=C/C1=Cc2ccccc2OC1 | x | x | 28µM*
CSc1ccccc1C(=O)C1CCCN(C(=O)c2csnn2)C1 (centres undefined) | x | x | -4%
Cc1ccccc1C(=O)NC(=S)Nc1ccc(Oc2ccc(Cl)cc2)cc1 | -3% | -2 | u
Cc1ccc(-c2nc3nc(C)cc(N4CCN(c5cccc(C)c5C)CC4)n3n2)cc1 | x | -4 | x
COc1ccc(C2CC2C(C)=O)cc1 (centres undefined) | x | x | -4%
CC(=O)c1ccc(NC(=O)c2ncn(-c3ccccc3)n2)cc1 | x | -1 | x
C=CCn1c2ccccc2c2nnc(SCC(=O)NC(C(=O)OC)C(C)C)nc21 (centres undefined) | 20µM* | 4 | 20µM*
OCCN(CC(O)Cn1ccc2ccccc21)CC(O)Cn1ccc2ccccc21 (centres undefined) | -4% | 6 | 28µM*
O=c1[nH]c(CN2CCCCC2)nc2c1C1(CCCCC1)Cc1ccccc1-2 | -10% | -6 | 6%
Cn1c(NC(=O)/C=C/c2ccco2)cc(=O)n(C)c1=O | -7% | x | u
NC(=O)[C@@H]1CCCN1Cc1ccc2c(c1)OCO2 | -4% | x | 6%[13.5 µM]
Cc1noc(C)c1C(=O)N1CCC2(CCN(C(=O)NC(C)C)CC2)CC1 | -7% | x | 8%
COc1ccc(C=O)cc1COc1ccc(C)cc1[N+](=O)[O-] | -23% | 4 | 10µM*
O=C(CC1C(=O)NCCN1Cc1ccc(F)cc1)NCCCn1cccn1 (centres undefined) | x | x | -4%
SMILES | HPGD block | IMPase inh | ALDH1A1 inh
Cc1ccc(C(=O)c2cc([N+](=O)[O-])ccc2N2CCN(C)CC2)cc1 | -3% | 13 | u
COc1ccc(-c2nnc3ccc(SCC(=O)NCc4ccco4)nn23)cc1OC | 14µM* | 5 | -50%
Cc1cccc(Nc2n[nH]c(C)c2[N+](=O)[O-])c1 | 11µM* | x | 0%
COc1cccc(NC(=O)CC2S/C(=N\S(=O)(=O)c3ccccc3)N(c3ccccc3)C2=O)c1 (centres undefined) | -21% | x | 20µM*
Cc1cc([N+](=O)[O-])nn1CC(=O)N1CCCc2ccccc21 | -11% | 7 | u
O=C(O)c1ccc(-n2nc(C(F)(F)F)c3c2-c2ccoc2CC3)cc1 | 22µM* | u | -14%
CCOC(=O)N1CCN(C(=O)C(=O)Nc2ccc3nc4n(c(=O)c3c2)CCCCC4)CC1 | -14% | 7 | u
NS(=O)(=O)c1ccc(CCNCC(=O)N2CCC(Cc3ccccc3)CC2)cc1 | x | x | 10µM*
CN(C)CCCN=c1c2ccccc2n(C)c2[nH]c(=O)n(C)c(=O)c12 | -1% | x | -4%[13.5 µM]
O=c1[nH]n(-c2ccc(F)cc2)c2ncccc12 | 18µM* | 3 | 7%
COc1ccc(CNc2ccnc(-c3ccc4c(c3)OCO4)n2)c(OC)c1 | x | x | -14%
C[C@@H]1C(=O)CC2C(C)(C)CCC[C@]2(C)[C@@]1(O)CCc1ccoc1 (some centres undefined) | -11% | x | u
CCOC(=O)c1c(NC(=O)OC)sc2c1CCC2 | -4% | 6 | -14%
Cn1c(Cc2c[nH]c3ccccc23)n[nH]c1=S | -26% | -2 | -2%
COc1ccccc1NS(=O)(=O)c1cccc(N=C2N=C(N)c3ccccc32)c1 | -14% | x | 6%
CS(=O)(=O)c1nc(-c2ccc(Br)cc2)cc(-c2ccccc2)c1C#N | -2% | u | u
CN1C(=O)C(O)(CC(=O)/C=C/C=C/c2ccccc2)c2ccccc21 (centres undefined) | u | x | 4%
CSc1nccc(Oc2cccc(C#N)c2)n1 | -11% | x | -9%
COc1cccc(-c2cncnc2NCc2ccccc2OC)c1 | x | x | -6%
C=CCn1c(SC(C)C(N)=O)nc2sc(CC)cc2c1=O (centres undefined) | x | x | 8.9µM*
COc1cc(C2NC(=S)NC(c3ccccc3)=C2C(C)=O)cc(Cl)c1OCC(=O)O (centres undefined) | -20% | 5 | u
CCOC(=O)c1sc(S(C)=O)c2c1CCc1conc1-2 (centres undefined) | x | x | 4.5µM*
Cc1ccc(NC(=O)Nc2ccc(C(=O)N3CCOCC3)cc2)cc1 | -27% | 2 | 8%
O=C(CN1CCCCC1)Nc1ccccc1NC(=O)CN1CCCCC1 | -2% | -3 | 1%
Cc1oc(-c2ccccc2)cc1C(=O)Nc1cccc(/C=C/C(=O)O)c1 | x | x | -10%
SMILES | HPGD block | IMPase inh | ALDH1A1 inh
O=C(CN1CCCCC1)Nc1cccc(Oc2ccccc2)c1 | 28µM* | 5 | 7%
Cc1cccc(C)c1-n1c(C)nn(CC2CC2)c1=O | x | x | 2%
c1ccc2c(NCCN3CCOCC3)nc(-c3ccc4c(c3)OCO4)nc2c1 | x | x | 1%
CCn1c(SCC(=O)N2CCN(c3cccc(Cl)c3)CC2)nc2ccccc2c1=O | -18% | 14 | 28µM*
COc1ccc(Br)cc1[C@@H]1Nc2ccc(C(=O)O)cc2[C@@H]2C=CC[C@@H]21 | x | -6 | x
N[C@H](CO)C(=O)NCC(=O)O | -3% | x | -5%[13.5 µM]
C/C(CCN1CCc2nc(-c3ccccc3)c(-c3ccccc3)cc2C1)=N\OC[C@@H](O)[C@@H]1O[C@@H]2OC(C)(C)O[C@@H]2[C@H]1O | x | x | 10%[13.5 µM]
O=C(c1csc(Nc2ccccc2Cl)n1)N1CCCC1 | 16µM* | 5 | 22µM*
O=C(Nc1ccc(Cl)cn1)C1COc2ccccc2O1 (centres undefined) | x | x | 22µM*
Cc1ccc(N(CN2C(=O)c3ccccc3C2=O)C(=O)c2ccc([N+](=O)[O-])cc2[N+](=O)[O-])cc1 | -6% | x | -9%
CCC(C)[C@H](NC(=O)Nc1cccc(OC)c1)C(=O)OC (some centres undefined) | -12% | -7 | 0%
CCOC(=O)c1[nH]c2ccc(OC)cc2c1NC(=S)N1CCN(c2ccccc2)CC1 | -18% | -4 | 25µM*
N#CCCN(Cc1cccnc1)C(=S)NC(=O)c1ccco1 | x | x | 11µM*
O=S(=O)(NC1c2cccc3cccc(c23)C1N1CCNCC1)c1ccccc1 (centres undefined) | -8% | -3 | -9%
CC(=O)Nc1ccc(C(=O)Nc2ccc(S(=O)(=O)NCC3CCCO3)cc2)cc1 (centres undefined) | -11% | 7 | -1%
